The text below walks through data of PubChem BioAssay.

Assay [1] in a line: liver-stage malaria parasite growth inhibition, primary screen, cell-based, HepG2, luciferase luminescence, HepG2 viability (AID 624349; in the data active = parasite load remaining mostly below about 12%, no sharp cut-off; inactive = mostly above about 10%;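 note: 100% = mean of DMSO negative control wells on the same plate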). To be noted: P. berghei liver stage in HepG2, luciferase luminescence, concentration not given here; parasite load remaining: stronger effect = lower value; viability: measured here: HepG2 viability without parasites.
Assay [2] can be described thus: differential killing of epithelial or mesenchymal cells, primary screen, imaging, PC-3E GFP, TEM4-18 mCherry, co-culture (AID 1345086;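 active = compounds killing one labelled cell type while sparing the other, by normalised counts and ratio limits, not self-fluorescent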;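 for all read-outs here: cells exposed to compound for 72 h before imaging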;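 for red/green cell ratio (normalised): normalised mesenchymal count divided by normalised epithelial count so high means epithelial killing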). Particulars: imaging cell counts, at 1 µM; for red/green cell ratio (normalised): actives lie on both sides, counts scaled to control wells, 1 = unselective.
Assay [3] in a line: sensitizers of A549 cells to miR-34 induction, primary screen, imaging, A549 dox-inducible miR-34, nuclei and caspase counts (AID 1347080). Particulars: A549 miR-34 inducible, Hoechst nuclei count, 48 h.
The test system of assay [4] is Hepatitis C virus NS3 helicase. In words: HCV NS3 helicase inhibitors, primary screen, biochemical, fluorescence polarization, LOPAC1280 library (AID 687035; in the data active = inhibition above about 37%). To be noted: Purified HCV NS3 helicase, Cy5-dT15 ssDNA binding fluorescence polarization; stronger effect = higher value; concentration not given here. In general terms: Polarisation of emitted light reports the rotation of a fluorescent probe.

Assay [5] in a line: Cy5 fluorescence quenching or enhancement artefacts, artefact control for HCV NS3 helicase inhibitor project, biochemical, LOPAC1280 (AID 687037; call rule not given here). Particulars: Cy5-DNA-NS3h complex fluorescence interference counterscreen. For orientation: The purpose of a counterscreen is to sort out artefacts and off-target activity.
Assay [6] in a line: phospholipid biosynthesis inhibitors in animal cells, primary screen, cell-based, LOPAC library, screen 4 (AID 1347384; call rule not given here). Particulars: phospholipid biosynthesis inhibition screen, at 10 µM.
Assay [7] is described as follows: viability rescue of complex I mutant cybrids, primary screen, cell-based, galactose medium, ATP luminescence (AID 1645843;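 active = z-score of at least 1.8 in each of two replicates, scored against plate mean and spread of sample wells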;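 note: positive z means more ATP and so rescue of galactose-driven cybrid death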). To be noted: complex I mutant cybrid cells, 72 h, stronger effect = higher value.
Assay [8] deals with NAD(+) hydrolase SARM1 (Homo sapiens) (UniProt Q6SZW1). In words: SARM1 TIR NADase inhibitors, cell lysate, NAD-Glo luminescence (AID 1508614;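 active = compound whose remaining NAD level is above about 45 nM, limit read from the data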;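 note: higher remaining NAD means stronger inhibition of SARM1 NADase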). Particulars: SAM-TIR HEK293T lysate NADase, at 1 µM, stronger effect = higher value.
Chain of NAD(+) hydrolase SARM1 (Homo sapiens) (Q6SZW1 whole entry, looked up): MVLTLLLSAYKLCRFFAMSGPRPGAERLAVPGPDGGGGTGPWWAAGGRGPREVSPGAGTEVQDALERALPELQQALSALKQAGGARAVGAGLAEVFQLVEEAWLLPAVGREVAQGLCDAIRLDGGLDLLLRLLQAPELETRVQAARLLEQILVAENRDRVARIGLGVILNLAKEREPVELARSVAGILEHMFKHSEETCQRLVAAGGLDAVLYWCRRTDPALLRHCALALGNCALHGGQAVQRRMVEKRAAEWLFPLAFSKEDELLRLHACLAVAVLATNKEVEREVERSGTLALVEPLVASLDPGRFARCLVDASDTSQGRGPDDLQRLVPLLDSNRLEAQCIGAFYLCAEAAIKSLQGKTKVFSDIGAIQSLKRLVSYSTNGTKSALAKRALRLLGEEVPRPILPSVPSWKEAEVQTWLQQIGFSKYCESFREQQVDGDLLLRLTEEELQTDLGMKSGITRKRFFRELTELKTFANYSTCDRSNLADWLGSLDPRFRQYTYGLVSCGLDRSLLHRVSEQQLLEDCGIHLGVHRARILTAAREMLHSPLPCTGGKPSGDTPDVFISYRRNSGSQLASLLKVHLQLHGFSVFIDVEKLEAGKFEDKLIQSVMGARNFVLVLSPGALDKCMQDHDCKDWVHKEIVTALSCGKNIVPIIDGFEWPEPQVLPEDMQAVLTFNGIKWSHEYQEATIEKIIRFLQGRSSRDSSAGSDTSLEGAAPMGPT
Assay [9] can be described thus: survival rescue of mitochondrial mutant cells in low glucose, primary screen, MELAS cybrids, Rieske KO mouse fibroblasts, CellTiter-Glo (AID 1508586;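 active = mean z-score across replicates of 1.96 or higher in either the MELAS or the Rieske mutant cell line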;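 note: z relative to plate mean and SD of compound and empty wells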). A general note: Cellular ATP, detected with luciferase, serves as a proxy for viable cell number.
A short description of assay [10]: LFS_MB_P medulloblastoma growth inhibition, cell-based, chromothripsis tumors, cisplatin or BGB combos (AID 1671449; in the data active = inhibition above about 80%;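 note: cells exposed for 96 hours; 0% = vehicle DMSO and 100% = killing by high DMSO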). Particulars: LFS_MB_P medulloblastoma cells.
Assay [11] is described as follows: HDN33 neuroblastoma growth inhibition, cell-based, chromothripsis tumors, cisplatin or BGB combos (AID 1671450; in the data active = inhibition above about 80%;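 note: cells exposed to compound for four days; 0% = vehicle DMSO and 100% = cell killing by high DMSO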). To be noted: HDN33 neuroblastoma cells, stronger effect = higher value.
Assay [12] is described as follows: ICB984 medulloblastoma cell growth inhibition, synergistic combos for chromothripsis tumors, cisplatin or BGB combos (AID 1671451; call rule not given here;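 note: cells exposed for 96 hours before readout; 0% = vehicle DMSO and 100% = killing by high DMSO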). To be noted: ICB984 medulloblastoma cells, drug combinations, stronger effect = higher value.
Assay [13] can be described thus: HTB85 osteosarcoma cell growth inhibition, synergistic combos for chromothripsis tumors, BGB or cisplatin IC20 combos (AID 1671453; in the data active = inhibition above about 80%;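 note: cells exposed for 96 hours before readout; 0% = vehicle DMSO and 100% = high DMSO killing control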). To be noted: HTB85 osteosarcoma cells, drug combinations, stronger effect = higher value.
Assay [14] in a line: MDA-MB-436 breast carcinoma cell growth inhibition, synergistic combos for chromothripsis tumors, BGB or cisplatin combos (AID 1671458; call rule not given here;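 note: cells exposed for 96 hours; 0% = vehicle DMSO and 100% = killing by high DMSO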). Particulars: MDA-MB-436 breast carcinoma growth inhibition, drug combinations, stronger effect = higher value.
Setting [15] is: measured here: epithelial PC-3E GFP cell survival.
[16] abbreviates: measured here: mesenchymal TEM4-18 mCherry cell survival.
The mark [17] stands for this setting: stronger effect = lower value, cell number ratio, induced over uninduced.
Where [18] appears, read: measured here: relative caspase fold change +Dox/-Dox.
[19] abbreviates: measured here: total cells with miR-34 induction, stronger effect = lower value.
Setting [20] is: measured here: total cells without miR-34 induction.

Where “and” joins values, the source holds several entries; their conditions need not be identical. Equal entries are not always repeated. Calls of active or inactive are those of the source.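 Rule for the calls, unless noted: active = compounds whose cell count with miR-34 switched on is under 0.7 times the count with it off; inactive = the rest.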

A word on the viability: it is a read-out of living cells in per cent, often relative to untreated cells. Turning to `COC1CC2CCC(C)C(O)(O2)C(=O)C(=O)N2CCCCC2C(=O)OC(C(C)CC2CCC(O)C(OC)C2)CC(=O)C(C)/C=C(\C)C(O)C(OC)C(=O)C(C)CC(C)/C=C/C=C/C=C/1C` (stereo not given), the parasite load remaining in assay [1] was 60.9% (inactive). Also, in [1], the viability came to 98.1%. Besides, the red/green cell ratio (normalised) in assay [2] was 1.36 (inactive). Further, the normalised cell number came out at 0.36 in assay [2] (setting [15]) and 0.49 in [2] (setting [16]). Further, the figures for the fold change in assay [3] (setting [17]) and in assay [3] (setting [18]) were 0.865 (inactive) and 3.67, respectively. Besides, the cell count in assay [3] (setting [19]) worked out at 7720; in assay [3] (setting [20]), 8920.
`C[C@]1(Cn2ccnn2)C(C(=O)O)N2C(=O)CC2S1(=O)=O` (stereo not given in full): the red/green cell ratio (normalised) in assay [2] was 0.89 (inactive). The normalised cell number in assay [2] (setting [15]) was 1.34; in [2] (setting [16]), 1.19. The fold change in [3] (setting [17]) is 0.905 (inactive); in assay [3] (setting [18]), 0.742. The cell count in [3] (setting [19]) was determined as 8100; in assay [3] (setting [20]) it was 8960.
As a reminder, the inhibition is the change of the read-out against control, counted positive when it falls. Take `CN1C2CCC1CC(OC(=O)c1c[nH]c3ccccc13)C2` (stereo not given): the inhibition in assay [4] is 0% (inactive). Moreover, the fluorescence ratio (interference) in assay [5] is 1 (inactive). Besides, the red/green cell ratio (normalised) in [2] is 1.09 (inactive). The figures for the normalised cell number in assay [2] (setting [15]) and in [2] (setting [16]) were 0.93 and 1.02, respectively. The fold change in assay [3] (setting [17]) was 0.997 (inactive) and 0.976 (inactive) and 0.922 (inactive); in assay [3] (setting [18]) it was 1.28 and 0.664 and 2.09. The cell count in assay [3] (setting [19]) was 10100 and 8850 and 6980; in [3] (setting [20]) it was 10100 and 9070 and 7570. Also, the call in [6] was inactive. The z-score in assay [7] was -0.34 (inactive) and 0.77 (inactive).
Take `CC(=O)OCC(=O)[C@@]1(O)CCC2C3CCC4=CC(=O)C=C[C@]4(C)[C@@]3(Cl)[C@@H](Cl)C[C@@]21C` (stereo not given in full): the red/green cell ratio (normalised) in assay [2] is 1 (inactive). Moreover, the normalised cell number in assay [2] (setting [15]) and in [2] (setting [16]) was 1.2 in each case. Further, the results for the fold change in assay [3] (setting [17]) and in assay [3] (setting [18]) were 0.864 (inactive) and 1.22, respectively. For the same compound, the results for the cell count in assay [3] (setting [19]) and in assay [3] (setting [20]) were 6210 and 7190, respectively.
In the case of `CC(=O)Nc1ccc(OC(C)=O)cc1`, in assay [2], the red/green cell ratio (normalised) was 0.87 (inactive). Also, the values for the normalised cell number in [2] (setting [15]) and in assay [2] (setting [16]) were 1.25 and 1.09, respectively. Also, the fold change in assay [3] (setting [17]) is 0.883 (inactive); in assay [3] (setting [18]), 1.21. The cell count was found to be 8510 in assay [3] (setting [19]) and 9640 in [3] (setting [20]). Also, the remaining NAD in [8] is 10 nM (inactive).
With `O=C(Nc1ccccc1)c1ccccc1O`, the parasite load remaining in [1] is 67.6% (inactive). The viability in assay [1] turned out to be 101%. For the same compound, in [2], the red/green cell ratio (normalised) is 1 (inactive). Besides, the normalised cell number in assay [2] (setting [15]) and in [2] (setting [16]) was 1.39 in each case. Besides, the fold change in assay [3] (setting [17]) is 0.912 (inactive) and 0.877 (inactive); in assay [3] (setting [18]) it was 0.72 and 3.66. Further, the cell count was 7720 and 10000 in [3] (setting [19]); 8460 and 11400 in assay [3] (setting [20]). In addition, the z-score in assay [9] (MELAS cybrid survival, CellTiter-Glo 48 h, stronger effect = higher value) was -0.183 (inactive); in [9] (Rieske KO mouse fibroblast survival, CellTiter-Glo 72 h), -0.206. For the same compound, in assay [8], the remaining NAD was 10 nM (inactive). Moreover, the inhibition in assay [10] (at 0.5 µM, stronger effect = higher value) was -6.1% (inactive); in assay [10] (measured here: combination with BGB IC20, at 0.005 µM), 6.63%; in assay [10] (measured here: combination with BGB IC40, at 0.005 µM), 36%; in assay [10] (measured here: combination with BGB IC40, at 0.05 µM), -10.8%; in assay [10] (measured here: combination with cisplatin, at 0.5 µM, stronger effect = higher value), -0.1%; in assay [10] (measured here: combination with cisplatin, at 5 µM, stronger effect = higher value) it was 3.47%. For the same compound, the inhibition was 22.1% in [11] (BGB combo, at 5 µM); 6.53% (inactive) in assay [11] (at 0.5 µM); 16.8% in assay [11] (cisplatin combo, at 5 µM); 4% in assay [11] (measured here: with BGB IC20 combination, at 0.5 µM); 11.1% in [11] (measured here: with cisplatin IC20 combination, at 0.5 µM); 27.8% in assay [11] (single agent, at 5 µM). Besides, the inhibition in [12] (BGB IC20 combo, at 0.005 µM) was -13.9%; in assay [12] (BGB IC40 combo, at 0.005 µM) it was -1.37%; in [12] (BGB IC40 combo, at 0.05 µM), 0.369%; in assay [12] (at 0.5 µM), -10.1% (inactive); in assay [12] (cisplatin combo, at 0.05 µM), 0.369%; in assay [12] (cisplatin combo, at 0.5 µM) it was -23.4%. Further, the inhibition in assay [12] (cisplatin combo, at 5 µM) was -15.5%; in assay [12] (measured here: 5 uM single agent, at 5 µM), 19.2%; in assay [13] (at 0.5 µM), 1.9% (inactive); in assay [13] (measured here: with BGB IC20, at 0.5 µM), -7.23%; in assay [13] (measured here: with BGB IC20, at 5 µM) it was 16.9%; in assay [13] (measured here: with cisplatin IC20, at 0.5 µM), 3.88%. Further, the inhibition was 16.9% in assay [13] (measured here: with cisplatin IC20, at 5 µM); 20.7% in [13] (single agent, at 5 µM); -7.25% (inactive) in assay [14] (at 0.5 µM); -6.93% in [14] (measured here: BGB combination, at 0.5 µM); 9.41% in [14] (measured here: BGB combination, at 5 µM); -18% in assay [14] (measured here: cisplatin combination, at 0.5 µM). Further, in assay [14] (measured here: cisplatin combination, at 5 µM), the inhibition turned out to be 28.1%.
